Test results taken from PubChem BioAssay (NCI).
This is part of a sample that, as a whole, favours compounds with a hit. Of some 79,000 tested, about 15% had one in any assay. The source made the active and inactive calls. Rule as the data show it: active = growth inhibition above about 70%; inactive = the rest.

Key:
[1] = NCI Yeast Anticancer Drug Screen. Data for the rad52 strain (AID 147);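 also: 0% = growth of vehicle-treated control cultures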; conditions: S. cerevisiae rad52 mutant growth inhibition, active compounds read high
In short: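 Here a repair-compromised yeast strain receives each compound; its growth is then quantified and normalised to vehicle-only controls.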

[2] = NCI Yeast Anticancer Drug Screen. Data for the wt1 strain (AID 149);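 also: 0% = growth of vehicle-treated wt1 cultures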; conditions: S. cerevisiae wt1 strain (SPY 50644) growth inhibition, active compounds read high
In short: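 Using yeast strain wt1, compound-induced growth inhibition was determined against vehicle-treated cultures.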

[3] = NCI Yeast Anticancer Drug Screen. Data for the rad50EPP+ strain (AID 151);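 also: 0% = growth of vehicle-treated control cultures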; conditions: S. cerevisiae rad50 mutant strain, active compounds read high
In short: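 Read-out is yeast growth inhibition relative to vehicle; cells used were the rad50EPP+ strain.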

[4] = NCI Yeast Anticancer Drug Screen. Data for the mgt1 strain (AID 153); conditions: S. cerevisiae mgt1 mutant growth inhibition, active compounds read high
In short: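 Measured: inhibition of mgt1 yeast growth by compound, normalized to vehicle-treated cultures.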

[5] = NCI Yeast Anticancer Drug Screen. Data for the rad50 strain (AID 155);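 also: 0% = growth of vehicle-only cultures of the same strain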; conditions: S. cerevisiae rad50 strain growth inhibition, active compounds read high
In short: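 Relative growth inhibition (compound vs vehicle) was measured in yeast with a defined repair-gene alteration.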

[6] = NCI Yeast Anticancer Drug Screen. Data for the mec2-1 strain (AID 157); conditions: S. cerevisiae mec2-1 strain, active compounds read high
In short: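 Using mec2-1 yeast: add compound, measure growth, express inhibition versus vehicle-treated cultures.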

[7] = NCI Yeast Anticancer Drug Screen. Data for the rad14 strain (AID 159);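 also: 0% = growth of vehicle-treated control cultures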; conditions: S. cerevisiae rad14 strain growth inhibition, active compounds read high
In short: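 Screen for anticancer potential: a yeast strain altered in DNA damage repair is grown with compound, and reduced growth is quantified against vehicle controls.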

[8] = NCI Yeast Anticancer Drug Screen. Data for the sgs1 mgt1 strain (AID 161);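 also: 0% = growth of cultures given vehicle only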; conditions: S. cerevisiae sgs1 mgt1 strain, active compounds read high
In short: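 Percent growth inhibition was derived by comparing compound-exposed mutant yeast with vehicle-exposed cultures. The strain carries alterations in DNA damage repair.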

[9] = NCI Yeast Anticancer Drug Screen. Data for the cln2 rad14 strain (AID 165);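 also: 0% = growth equal to vehicle treated cultures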; conditions: S. cerevisiae cln2 rad14 strain, active compounds read high
In short: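 Yeast strain cln2 rad14, bearing defects in cell cycle control and DNA repair, serves as the test system; values reflect growth inhibition compared with vehicle.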

[10] = NCI Yeast Anticancer Drug Screen. Data for the bub3 strain (AID 167); conditions: S. cerevisiae bub3 mutant strain, active compounds read high
In short: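 Screening used yeast with an engineered genetic alteration affecting cell cycle control. Compound-exposed cultures were compared with vehicle cultures, and reduced growth was taken as inhibition.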

[11] = NCI Yeast Anticancer Drug Screen. Data for the wt2 strain (AID 169);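 also: 0% = growth of vehicle-treated yeast cultures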; conditions: S. cerevisiae wt2 strain growth inhibition, active compounds read high
In short: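 Treated yeast vs. vehicle-treated yeast: growth inhibition determined.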

[12] = NCI Yeast Anticancer Drug Screen. Data for the mlh1 strain (AID 171);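 also: 0% = growth of vehicle-treated control cultures of the same strain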; conditions: S. cerevisiae mlh1 strain growth inhibition, active compounds read high
In short: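 A yeast strain with a defined genetic lesion serves as the test organism. Cultures receive compound or vehicle, and growth is measured.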

[13] = NCI Yeast Anticancer Drug Screen. Data for the sgs1 strain (AID 173);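 also: 0% = growth of vehicle-only control cultures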; conditions: S. cerevisiae sgs1 mutant, active compounds read high
In short: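 A genetically defined yeast mutant is incubated with the test compound, and its growth is compared to that of the same strain given vehicle.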

[14] = NCI Yeast Anticancer Drug Screen. Data for the mlh1 rad18 strain (AID 175); conditions: S. cerevisiae mlh1 rad18 strain growth inhibition, active compounds read high
In short: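 Steps: expose repair-defective yeast to compound; measure growth; express inhibition against vehicle-treated controls.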

[15] = at 5.0 µM (retest, dose inferred, filed as 0.5)
[16] = at 50.0 µM (retest, dose inferred, filed as 5.0)

Measured: growth inhibition

c1cc(-c2sc(-c3ccncc3)c(-c3ccncc3)c2-c2ccncc2)ccn1
inactive: [1]; at 1.2 µM 4% | [1]; at 3.7 µM 17% | [1]; at 11.0 µM 63% | [2]; at 1.2 µM 2% | [2]; at 3.7 µM -1% | [2]; at 11.0 µM 0% | [2]; at 33.0 µM 12% | [2]; at 100.0 µM 58% | [3]; at 1.2 µM 5% | [3]; at 3.7 µM 18% | [3]; at 11.0 µM 34% | [3]; at 33.0 µM 68% | [4]; at 1.2 µM 0% | [4]; at 3.7 µM 2% | [4]; at 11.0 µM 2% | [4]; at 33.0 µM 25% | [5]; at 1.2 µM 10% | [5]; at 3.7 µM 19% | [5]; [15] 12% | [5]; at 11.0 µM 69% | [6]; at 1.2 µM 3% | [6]; at 3.7 µM 3% | [6]; [15] -5% | [6]; at 11.0 µM 11% | [6]; at 33.0 µM 46% | [6]; [16] 0% | [6]; at 50.0 µM 21.1% | [7]; at 1.2 µM 3% | [7]; at 3.7 µM -4% | [7]; at 11.0 µM 5% | [7]; at 33.0 µM 26% | [8]; [15] -5% | [8]; [16] 50% | [8]; at 50.0 µM 46.8% | [9]; [15] -48% | [9]; [16] 5% | [9]; at 50.0 µM 45.6% | [10]; at 1.2 µM 1% | [10]; at 3.7 µM 7% | [10]; [15] -12% | [10]; at 11.0 µM 25% | [10]; at 33.0 µM 54% | [10]; [16] 18% | [10]; at 50.0 µM 51.1% | [11]; at 1.2 µM 0% | [11]; at 3.7 µM 0% | [11]; at 11.0 µM 0% | [11]; at 33.0 µM 17% | [12]; at 1.2 µM 7% | [12]; at 3.7 µM 4% | [12]; at 11.0 µM 7% | [12]; at 33.0 µM 16% | [13]; at 1.2 µM 3% | [13]; at 3.7 µM 7% | [13]; at 11.0 µM 15% | [13]; at 33.0 µM 42% | [14]; [15] 2% | [14]; [16] 46%
active: [1]; at 33.0 µM 91% | [1]; at 100.0 µM 97% | [3]; at 100.0 µM 82% | [4]; at 100.0 µM 87% | [5]; at 33.0 µM 90% | [5]; [16] 81% | [5]; at 50.0 µM 96.3% | [5]; at 100.0 µM 96% | [6]; at 100.0 µM 93% | [7]; at 100.0 µM 75% | [10]; at 100.0 µM 89% | [11]; at 100.0 µM 79% | [12]; at 100.0 µM 92% | [13]; at 100.0 µM 77% | [14]; at 50.0 µM 79.7%

CCOC(=O)/C(=C\c1cccc(C)c1)C(C)=O
active: [1]; at 33.0 µM 91% | [1]; at 100.0 µM 99% | [2]; at 33.0 µM 88% | [2]; at 100.0 µM 98% | [3]; at 33.0 µM 91% | [3]; at 100.0 µM 99% | [4]; at 33.0 µM 91% | [4]; at 100.0 µM 99% | [5]; at 33.0 µM 89% | [5]; [16] 91% | [5]; at 50.0 µM 92.3% | [5]; at 100.0 µM 98%
inactive: [1]; at 1.2 µM -3% | [1]; at 3.7 µM 10% | [1]; at 11.0 µM 67% | [2]; at 1.2 µM -37% | [2]; at 3.7 µM -15% | [2]; at 11.0 µM 29% | [3]; at 1.2 µM 48% | [3]; at 3.7 µM 31% | [3]; at 11.0 µM 60% | [4]; at 1.2 µM -2% | [4]; at 3.7 µM 3% | [4]; at 11.0 µM 58% | [5]; at 1.2 µM -13% | [5]; at 3.7 µM -8% | [5]; [15] 20% | [5]; at 11.0 µM 58% | [6]; at 1.2 µM 0% | [6]; at 3.7 µM 3%
